Tau fluor counter – Counterscreen qHTS for Inhibitors of Tau Fibril Formation, Fluorescence Polarization. tau K18 P301L Alexa594 fluorescence, heparin fibrillization. Potency, µM (doses to about 57.7 µM), for the others: top-dose activity change, negative = decrease. actives 0.93% (n = 280,000). AID 1463, 2008; note: % is set by controls: 0 for no effect and ±100 for the full control effect; nearly all actives have a fitted effect of over 55% in size
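Human tau K18 P301L (15 uM unlabeled, 0.24 uM Alexa 594-labeled) in 100 mM sodium acetate pH 7 with 20 uM heparin, 6 hr at 37 C. ThT 30 uM added, 1 hr ambient; Alexa 594 FP and total fluorescence read at 555/632 nm.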
HTT ATP protect – qHTS Multiplex Assay to Identify Dual Action Probes in a Cell Model of Huntington: Cytoprotection (ATP); Potency, µM (series often up to 56.4 µM), for the others: cytoprotection (ATP increase), hits mostly activators; actives 0.14% (n = 230,000); PC12 HTT-Q103 induced, cytoprotection, ATP luminescence, 40 h; AID 1471, 2008; note: % of control where 0% means no effect; nearly all actives have a fitted effect of over 45% in size
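Cells were plated at 1500 per well in phenol red-free DMEM with 5% equine and 5% calf serum. Tebufenozide (100 nM final) and compounds were added, then ATPlite reagent, and luminescence was read.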
HttQ103 aggreg – qHTS Multiplex Assay to Identify Dual Action Probes in a Cell Model of Huntington: Aggregate Formation (GFP) | PC12 HttQ103-GFP aggregates, Acumen cytometry, 40 h | Potency, µM (titrated, usually from 46.1 µM), for the others: at the highest dose activity change, negative = inhibition, usual class: inhibitors | actives 1.1% (n = 220,000); note: % is set by controls: 0 for no effect and ±100 for the full control effect; nearly all actives have a fitted effect of over 60% in size
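Huntingtin Q103 exon 1–GFP aggregates in induced PC12 cells (100 nM tebufenozide) were quantified by cytometry from lysates, with compounds dosed in titration.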
Tau ThT inhib – qHTS for Inhibitors of Tau Fibril Formation, Thioflavin T Binding. Microtubule-associated protein tau (Homo sapiens), P10636. recombinant tau K18 P301L, heparin-induced fibrillization, ThT fluorescence. Potency, µM (titrated, usually from 57.4 µM), for inactives: at the top dose activity, negative = inhibition, actives largely listed as inhibitors. actives 2.1% (n = 270,000). AID 1460, 2008; note: % is set by controls: 0 for no effect and ±100 for the full control effect; nearly all actives have a fitted effect of over 55% in size
Target sequence (P10636 561-689 P618L limits assumed): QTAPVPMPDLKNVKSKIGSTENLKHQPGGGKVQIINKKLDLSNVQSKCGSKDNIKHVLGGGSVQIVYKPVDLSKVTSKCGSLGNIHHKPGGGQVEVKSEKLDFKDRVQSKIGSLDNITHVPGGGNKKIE
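Using a mix of unlabeled (15 uM) and Alexa 594-labeled (0.24 uM) tau K18 P301L, heparin-triggered fibrillization over 6 hr at 37 C was scored by ThT fluorescence.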
Tau FP inhib – qHTS for Inhibitors of Tau Fibril Formation, Fluorescence Polarization; K18 P301L tau heparin fibrillization, Alexa594 FP, 6 h; Potency, µM (doses to about 57.7 µM), without a hit: at the top dose activity, negative = inhibition, most hits filed as inhibitors; actives 0.39% (n = 280,000); note: % is set by controls: 0 for no effect and ±100 for the full control effect; nearly all actives have a fitted effect of over 55% in size
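Recombinant K18 P301L […], labeled with Alexa 594 at 0.24 uM over 15 uM unlabeled; heparin inducer 20 uM final; 37 C, 6 hr; FP endpoint.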
The depositor's hits bear a star; [ ] = another dose, or the depositor's remark. Most compounds without a hit are left out; they make up all but 3.7% or so of the library. Calls come from the whole dose curve; as a rule, active = well fitted curve in the direction sought with a large enough effect; inconclusive = small, poorly fitted or top-dose-only effect, or another doubt; inactive = no such curve, though single readings can be large; an effect the other way counts as inactive or inconclusive. Potency is the fitted concentration of half-maximal effect.

Screening COc1ccc(-c2cc(C)no2)cc1S(=O)(=O)N1CCc2ccccc21 returned Tau fluor counter 28µM*[fluorescent], Tau ThT inhib inconclusive and Tau FP inhib 15%.
`O=C(O)CCNc1ncnc2nc[nH]c12` gave HTT ATP protect -9%[10 µM].
For Cc1csc(N)n1 the results were Tau fluor counter -8%, HttQ103 aggreg 18%, Tau ThT inhib -12% and Tau FP inhib -13%.
For Cc1ccc(OCCn2cc(/C=C3\C(=O)NN(c4ccccc4)C3=O)c3ccccc32)cc1 the results were Tau fluor counter inconclusive, HTT ATP protect inconclusive, HttQ103 aggreg 14%, Tau ThT inhib 7.1µM* and Tau FP inhib inconclusive.
For N#Cc1nc(-c2ccc(OCc3ccccc3)cc2)oc1NCc1cccnc1 the results were Tau fluor counter inconclusive, HTT ATP protect -68%[0.074 µM], HttQ103 aggreg 13µM*, Tau ThT inhib inconclusive and Tau FP inhib 16%.
CCc1nnc(NC(=O)c2sc3nc4c(cc3c2N)CCCCC4)s1 was read as Tau fluor counter -18%, HTT ATP protect -24%[10 µM], HttQ103 aggreg 9%, Tau ThT inhib 1.4µM* and Tau FP inhib 17%.
For Cc1cccc(N2C(=O)CC(Sc3nnc(C)s3)C2=O)c1 (stereo unspecified) the results were Tau fluor counter -12%, HTT ATP protect -4%[10 µM], HttQ103 aggreg 14µM*, Tau ThT inhib inconclusive and Tau FP inhib -5%.
For Clc1nssc1=Nc1ccccc1 the results were Tau fluor counter -23%, HTT ATP protect -16%, HttQ103 aggreg -3%, Tau ThT inhib 28µM* and Tau FP inhib 40µM*.
Screening Cn1nccc1C(=O)Oc1ccc(/C=N/NC(=O)c2ccccc2O)cc1 returned Tau fluor counter -17%, HTT ATP protect 0.89µM*, HttQ103 aggreg inconclusive, Tau ThT inhib inconclusive and Tau FP inhib 1%.
Screening C[C@@H]1C(=O)O[C@@H]2C[C@@]34[C@H]5C[C@@H](C(C)(C)C)[C@@]36[C@@H](OC(=O)[C@@H]6O)O[C@]4(C(=O)O5)[C@@]12O returned HTT ATP protect 1%.
`C[C@H]1Cc2c(COc3ccccc3)nc3c(c2CO1)CN(S(=O)(=O)c1ccc(Cl)c2nonc12)CC3` gave Tau fluor counter 5%[11.6 µM], HTT ATP protect -18%[10 µM], Tau ThT inhib -2%[11.5 µM] and Tau FP inhib 10%[11.6 µM].
`Cc1cccc(NC(=S)NNC(=O)COc2ccc(Cl)cc2Cl)c1` gave Tau fluor counter inconclusive, HTT ATP protect 13%[10 µM], HttQ103 aggreg inconclusive, Tau ThT inhib inconclusive and Tau FP inhib -3%.
COc1ccc(NC(=O)c2c(NCc3ccc(OC)c(OC)c3OC)sc3c2CCC3)c(OC)c1 was read as Tau fluor counter inconclusive, Tau ThT inhib 14µM* and Tau FP inhib -3%.
For COc1ccc2c3c([nH]c2c1)[C@H]1C[C@@H]2[C@@H](C[C@@H](O)[C@H](OC)[C@H]2C(=O)O)CN1CC3 the results were HTT ATP protect 18%[10 µM].
Screening O=C(CSc1nc2ccccc2s1)NNC(=O)Nc1ccc(Cl)c(Cl)c1 returned Tau fluor counter inconclusive, HTT ATP protect 18%[10 µM], HttQ103 aggreg -2%, Tau ThT inhib -17% and Tau FP inhib 20µM*.
For O=C(NN=C1CCCCCCC1)c1ccc(F)cc1 the results were Tau fluor counter 4%, HTT ATP protect -45%, HttQ103 aggreg 16%, Tau ThT inhib -4% and Tau FP inhib -1%.
For CCC(C)n1c(=S)[nH]c2c(sc3ccc([N+](=O)[O-])cc32)c1=O (stereo unspecified) the results were Tau fluor counter -11%, HTT ATP protect 18%[10 µM], HttQ103 aggreg 10µM*, Tau ThT inhib inconclusive and Tau FP inhib inconclusive.
O=C(/C=C/Nc1ccccc1)c1ccccc1 was read as Tau fluor counter -5%, HTT ATP protect -9%[10 µM], HttQ103 aggreg 22%, Tau ThT inhib -1% and Tau FP inhib 4%.
Screening CC1=NN(c2ccccc2)C(=O)[C@@H]1N=Nc1ccc(S(N)(=O)=O)cc1 returned HTT ATP protect -3%[10 µM].
`Cc1c(CN(C)C)c2c(n1Cc1ccccc1)C(=O)c1ccc(Br)cc1-2` gave Tau fluor counter inconclusive, HTT ATP protect -75%, HttQ103 aggreg -20%, Tau ThT inhib 16µM* and Tau FP inhib 13%.
`COc1ccc(-c2cc(-c3cc(C)ccc3O)[nH]n2)cc1` gave Tau fluor counter 16µM*[quencher], HTT ATP protect -36%[10 µM], HttQ103 aggreg 20%[9.22 µM], Tau ThT inhib inconclusive and Tau FP inhib inconclusive.
For Cc1nc(NCCN2CCOCC2)c2oc3ccccc3c2n1 the results were Tau fluor counter 3%, HTT ATP protect -8%, HttQ103 aggreg -9%, Tau ThT inhib -5% and Tau FP inhib 4%.
Screening CC(=O)Nc1ccc(N=Nc2ccc(O)cc2)cc1 returned Tau fluor counter -25%, HTT ATP protect -62%[10 µM], HttQ103 aggreg -4%, Tau ThT inhib 7.9µM* and Tau FP inhib 4%.
`COc1ccc(Nc2cc(C(=O)NCCCN3CCOCC3)c3ccccc3n2)c(OC)c1` gave Tau fluor counter -25%, HTT ATP protect -2%, HttQ103 aggreg 5%, Tau ThT inhib inconclusive and Tau FP inhib 9%.
For CC1Cc2cc(S(=O)(=O)NCc3ccccc3Cl)ccc2N1C(=O)C1CCC1 (stereo unspecified) the results were Tau fluor counter -10%, Tau ThT inhib -5% and Tau FP inhib 3%.
CN1CCc2nc(N)nc(-c3nc(N)nc4c3CN(C)CC4)c2C1 was read as HTT ATP protect 5%[10 µM].
For Cc1c(Cl)cccc1NC(=O)CSc1nc(=O)[nH]c2c1CCC2 the results were Tau fluor counter -1%, Tau ThT inhib -6% and Tau FP inhib -7%.
Screening COC(=O)c1ccc(-c2nc3cc(N)ccc3o2)cc1 returned Tau fluor counter -18%, HTT ATP protect 31%[10 µM], HttQ103 aggreg 28%, Tau ThT inhib 5µM* and Tau FP inhib 13%.
Screening COc1cc([N+](=O)[O-])ccc1-c1ccc(C(=O)Nc2ccc(NC(C)=O)cc2)o1 returned Tau fluor counter inconclusive, HTT ATP protect 32%[10 µM], HttQ103 aggreg -3%, Tau ThT inhib 5µM* and Tau FP inhib -6%.
Screening Cc1cn2c(=O)cc(COC(=O)c3cccc(NC(=O)C(C)Oc4ccccc4)c3)nc2s1 (stereo unspecified) returned Tau fluor counter 1%, Tau ThT inhib -9% and Tau FP inhib 1%.

Source: PubChem
